# VDR inhibitor = Inhibitors of the vitamin D receptor (VDR): qHTS. Vitamin D3 receptor (Homo sapiens), P11473. VDR-SRC2-3 peptide fluorescence polarization, 2 h. Potency, µM, inactives show max response, negative = inhibition, most hits filed as inhibitors. 400,000 compounds, 0.93% hits. AID 504847, 2011; note: % is set by controls: 0 for no effect and ±100 for the full control effect
# Target sequence (P11473 whole entry, looked up): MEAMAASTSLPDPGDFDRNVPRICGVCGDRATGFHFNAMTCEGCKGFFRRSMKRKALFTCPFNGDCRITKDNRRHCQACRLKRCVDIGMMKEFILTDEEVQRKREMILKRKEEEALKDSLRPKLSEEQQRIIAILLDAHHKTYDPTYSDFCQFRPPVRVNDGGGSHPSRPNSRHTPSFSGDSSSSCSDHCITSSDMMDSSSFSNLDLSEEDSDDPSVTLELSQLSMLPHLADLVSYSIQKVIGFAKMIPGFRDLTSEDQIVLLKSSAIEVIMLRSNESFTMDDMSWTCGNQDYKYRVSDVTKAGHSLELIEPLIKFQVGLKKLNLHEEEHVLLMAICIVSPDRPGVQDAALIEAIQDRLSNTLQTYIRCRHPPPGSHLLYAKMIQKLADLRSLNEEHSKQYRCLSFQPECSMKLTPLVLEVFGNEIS
#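 After 23 nl compound addition and a short centrifugation, plates sat for 2 hours at ambient temperature; polarization of fluorescence then indicated loss of VDR binding to peptide SRC2-3.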
# ALOX12 inh = Primary qHTS assay for inhibitors of human arachidonate 12S-lipoxygenase (ALOX12): Round 2; Polyunsaturated fatty acid lipoxygenase ALOX12 (Homo sapiens), P18054; purified 12hLO, xylenol orange hydroperoxide absorbance; Potency, µM (highest dose often 108 µM), for the others: at the highest dose activity change, negative = inhibition, actives largely listed as inhibitors; 580,000 compounds, 1.1% hits; AID 1671190, 2021; note: % is set by controls: 0 for no effect and ±100 for the full control effect
#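 Purified human 12hLO at 150 nM in 25 mM Hepes, 0.01% Triton X-100, pH 7.0, preincubated 15 min at room temperature with compound. Reaction started with 40 uM arachidonic acid, 30 min at room temperature. Hydroperoxide measured by Fe-xylenol orange, 573/405 nm absorbance ratio.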
# G9a block = qHTS Assay for Inhibitors of Histone Lysine Methyltransferase G9a; Histone-lysine N-methyltransferase EHMT2 (Homo sapiens), Q96KQ7; G9a H3K9 monomethylation, AlphaScreen, 2 h; Potency, µM (highest dose often 102 µM), inactives show top-dose activity, negative = inhibition, actives largely listed as inhibitors; 350,000 compounds, 8.8% hits; AID 504332, 2011; note: % is set by controls: 0 for no effect and ±100 for the full control effect; nearly all actives have a fitted effect of over 75% in size
# Target sequence (Q96KQ7 913-1193 limits assumed): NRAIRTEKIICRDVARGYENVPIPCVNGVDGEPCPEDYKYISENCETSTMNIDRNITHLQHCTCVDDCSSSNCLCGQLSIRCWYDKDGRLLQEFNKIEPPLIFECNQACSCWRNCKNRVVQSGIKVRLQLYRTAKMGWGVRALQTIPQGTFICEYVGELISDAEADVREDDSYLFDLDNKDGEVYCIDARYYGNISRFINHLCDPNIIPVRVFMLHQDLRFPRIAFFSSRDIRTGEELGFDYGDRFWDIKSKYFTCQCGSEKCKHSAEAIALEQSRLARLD
#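 AlphaScreen detection with an anti-monomethyl H3K9 antibody quantified product after a 2 h room-temperature reaction containing 500 nM biotinylated H3K9 peptide, 20 µM SAM and 20 nM enzyme, which had been preincubated 15 min with compound.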
# GRP78 ERSR act = qHTS for Inducers of the Endoplasmic Reticulum Stress Response (ERSR) in Human Glioma: qHTS. U87-MG GRP78 promoter luciferase reporter, 16 h. AID 602332, 2012. Potency, µM, inactives show at the top dose activation, hits mostly activators. 420,000 compounds, 0.02% hits; note: series mostly up to about 76 µM; % of control where 0% means no effect; nearly all actives have a fitted effect of over 35% in size
#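 Stably transfected U87-MG glioma cells carrying a GRP78-based luciferase sensor; 16 h compound incubation. Luminescence end-point read 10 min after Bright-Glo addition at room temperature.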
# Sfp inh = qHTS Assay for Inhibitors of Bacillus subtilis Sfp phosphopantetheinyl transferase (PPTase) | Biochemical Sfp PPTase activity, qHTS | 310,000 compounds, 3.5% hits | Potency, µM, for inactives: largest response in the series, negative = inhibition, hits mostly inhibitors | 4'-phosphopantetheinyl transferase ffp (Bacillus subtilis), Q9F4F7;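 note: the enzyme is Sfp with the accession as filed and its product quenches rhodamine fluorescence; 0% = enzyme reaction without inhibitor and -100% = no enzyme wells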
#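 Fluorescence-quenching assay: 15 nM Sfp-PPTase preincubated 15 min at room temperature with compound, then 5 uM rhodamine-CoA and 12.5 uM BHQ-2-labelled YbbR peptide added. Fluorescence (ex 525/em 598 nm) read at start and after 30 min; difference gives rate.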
# Numbers without * were called inactive; ? = inconclusive; . = no result given; ! = not active in a repeat; [ ] = remark or other dose. The entries come from a sample that favours hits as a whole. Calls come from the whole dose curve; as a rule, active = well fitted curve in the direction sought with a large enough effect; inconclusive = small, poorly fitted or top-dose-only effect, or another doubt; inactive = no such curve, though single readings can be large; an effect the other way counts as inactive or inconclusive. Potency is the fitted concentration of half-maximal effect.
SMILES,VDR inhibitor,ALOX12 inh,G9a block,GRP78 ERSR act,Sfp inh
COc1ccccc1CNCc1cccc(Oc2ccccc2)c1,4%,-17%,8.9µM*,-2%,-13%
Cc1ccccc1-c1nc(Nc2ccncc2)c2ccccc2n1,3%,35µM*,-2%[0.501 µM],-5%,-24%
O=S(=O)(Nc1cc(S(=O)(=O)N2CCOCC2)ccc1N1CCOCC1)c1ccc2c(c1)OCCO2,-6%,-12%,40µM*,-5%,2%
CN(Cc1ccccc1)C(=O)C1CCN(Cc2cc3ccccc3n2Cc2ccccc2)CC1,10%,45µM*,-27%[59 µM],-2%,.
COc1ccc(OC)c(/C=C2\SC(=S)N(C(C(=O)O)c3ccccc3)C2=O)c1 (stereo not given),?,?,.,2%,56µM*
O=C(NCCC(=O)N1CCCC1)C1CCCCC1,.,5%,.,.,.
CCOc1ccc(C(=O)c2ccc(Cl)cc2)cc1,.,3%,.,.,.
CC(=O)Nc1ccc(N=Cc2c(O)ccc3ccccc23)cc1,-10%,-24%,1.8µM*,-4%,-2%
N#Cc1ccc(NC(=O)Cn2nc3c(N4CCCC4)nc4ccccc4n3c2=O)cc1,.,-20%,.,.,.
Cc1ccc(CN(C)C(=O)c2cc3cc(F)ccc3[nH]2)c(C)c1,.,-51%,.,.,.
CCCN(Cc1ccc(N(C)C)cc1)CC1CC1,-4%,?,?,-7%,89µM*
N#Cc1ccc(NC(=O)N2CCN(c3ncccc3Cl)CC2)cc1,.,23%,.,.,.
Oc1ccccc1CN1CCC(C(O)(c2ccccc2)c2ccccc2)CC1,-11%,-27%,8.9µM*,-5%,-17%
O=C/C(=C\Nc1ccc(S(=O)(=O)CCO)cc1)c1nc2cc(Cl)ccc2o1,8%,-28%,50µM*,-2%,1%
CC(C)c1ccc(NS(=O)(=O)c2ccc(N3C(=O)CCC3=O)cc2)cc1,-1%,131%,.,-8%,-3%
CSc1nnc(-c2ccc(S(=O)(=O)N3CCOCC3)cc2)n1C,-5%,-2%,22µM*,-5%,16%
O=C(Oc1ccc(=O)n(-c2ccccc2)n1)c1ccc(Cl)cc1,0%,-2%,.,-6%,89µM*
COC(=O)c1ccc(Oc2coc3cc(OCc4ccc(Cl)cc4)ccc3c2=O)cc1,.,1%,.,.,.
CCC(C(=O)NC1CCCCC1)n1c(SCc2cccc(F)c2)nc2ccncc21 (stereo not given),21%,-23%,?,-4%,-7%
Cc1cccn2c(=O)c3cc(C(N)=S)c(=N)n(CCCN4CCOCC4)c3nc12,?,-28%,45µM*,-4%,-27%
COc1ccc(NC(=O)CN2CCN(CC(=O)Nc3ccccc3Cl)CC2)c(OC)c1,-1%,0%,45µM*,2%,16%
O=C(NCCc1ccccc1)/C(=C/c1ccco1)c1ccccc1,-6%,?,10µM*,-2%,6.3µM*
O=C(COC(=O)Cn1cnc2ccccc2c1=O)NCCC1=CCCCC1,-6%,-6%,11µM*,-3%,6%
COc1ccc(N2CCN(C(=O)c3cn(C)c(=O)c4c3c3ccccc3n4C)CC2)cc1,9%,?,32µM*,-5%,-15%
COC(=O)c1ccc2c(=O)n(Cc3ccc(C(=O)NCCCN4CCOCC4)cc3)c(=S)[nH]c2c1,7%,7%,?,3%,10%
SMILES,VDR inhibitor,ALOX12 inh,G9a block,GRP78 ERSR act,Sfp inh
Cc1noc(C2CC3(CCN(C(=O)CCC4CCCC4)CC3)CN2C)n1 (stereo not given),.,21%,.,.,.
CCCCCCCCCCCCCCCC[n+]1ccc(C(N)=O)cc1,-14%,45µM*,-13%[59 µM],-11%,?
O=C(c1c[nH]c2ccccc12)N1CCC2(CC1)CNS(=O)(=O)c1cccnc1O2,.,6%[6.33 µM],.,.,.
COc1cc(/C=N/n2c(C)nc3ccccc3c2=O)ccc1O,16%,0%,0%,-5%,5%
Cc1ccc(-c2c[nH]c(=S)n2-c2ccccc2F)cc1,?,35µM*,2.8µM*,-7%,-23%
Cc1ccc(OCC(=O)NNC(=O)CCc2ccccc2)cc1,-7%,15%,109%[59 µM],-4%,19%
Cc1ccc2c(c1)N(C(=O)CCC(=O)N1CCN(c3ccccn3)CC1)CC(C)O2 (stereo not given),-9%,2%,21%,-3%,-11%
Nc1ccc(N=Nc2ccccc2)c2cccnc12,14%,230%,13µM*,14%,-22%
Cn1cnc(S(=O)(=O)N2CCCC(C(=O)NC3CCCCC3)CCNC(=O)CC2)c1 (stereo not given),.,27%,.,.,.
CCCC(=O)OC,.,14%[176 µM],.,.,.
N[C@@H]1CONC1=O,7%,-6%[57.4 µM],20µM*!,-5%,17%
c1ccc(-c2cccc(N3CCCC4(CCNCC4)C3)c2)cc1,50µM*,?,-36%[12.7 µM],-2%,-23%
N#Cc1c(-c2ccco2)nc(SCC(=O)Nc2cccc(Cl)c2)[nH]c1=O,-21%,22µM*,35µM*,-5%,50µM*
CC(NC(=O)c1nccnc1N)c1ccc(F)cc1 (stereo not given),.,11%,.,.,.
N#Cc1ccc(CN2CCCCCCNC(=O)[C@@H]3C[C@@H](C(=O)NCCc4cnc[nH]4)C[C@@H]32)cc1,.,175%,.,.,.
CC1=N/C(=C/c2ccco2)C(=O)O1,7%,-19%,28µM*,-5%,?
CC(C)(C)CNC(=O)c1nc[nH]c1C(=O)N1CCCC1,.,-26%,.,.,.
COc1ccc(C(=O)NC(=S)Nc2ccc3c(c2)Cc2ccccc2-3)cc1,-8%,?,?,-4%,45µM*
COc1ccccc1/C=C/C(=O)Nc1ccc(S(=O)(=O)Nc2cc(C)nc(C)n2)cc1,4%,?,35µM*,-3%,-4%
CC(Sc1nc(NC(C)(C)C)nc(N(C)C)n1)C(=O)Nc1ccccc1 (stereo not given),-1%,-2%,11%[59 µM],-4%,2%
O=c1c2cc(N3CCOCC3)ccc2[nH]c(=S)n1CCN1CCCC1,12%,0%,?,-3%,-9%
CC(C)(C)[Si](C)(C)c1c2c(nc3ccc(OCc4ccccc4)cc13)-c1cccc(=O)n1C2,.,.,.,.,56µM*
CC1(CCl)N([O-])C2=C(CCCC2)[N+]1=O (stereo not given),11%,?,32µM*,-2%,35µM*
CCN1CCN(C(=S)Nc2cccc([N+](=O)[O-])c2)CC1,-1%,1%,71µM*,-2%,-22%
Cc1cccc(C)c1NC(=O)CCCCCC1NC(=O)NC1C (stereo not given),-19%,-8%,13µM*,-4%,-5%
O=c1cc(-c2ccc(Cl)cc2)oc(=O)[nH]1,-6%,?,33%[59 µM],-2%,14%
COc1cc(CNc2ccc3[nH]c(=O)[nH]c3c2)ccc1OCc1ccccc1,14%,-8%,32µM*,4%,-14%

# Compound activity (PubChem BioAssay)
